Shown is part of a subset that was picked to be rich in hits.
HT1080 IDH1KD tx: HT-1080 IDH1 knockdown cell toxicity (counter line) | AID 686971 | HT-1080 IDH1 knockdown viability, ATP luminescence, 48 h | Potency, µM (top dose mostly 46.1 µM), inactives show top-dose activity, negative = toxicity, actives largely listed as cytotoxic | actives 2% (n = 360,000);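 further: potency means the concentration at half of the fitted maximal effect; 0% = DMSO wells and -100% = cell-free medium wells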
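Assay cells: HT-1080 with IDH1 knockdown, 750 per well, RPMI/5% FBS. Exposure: 48 h at 37 °C following 2 h pre-incubation. Read: CellTiter-Glo luminescence; fitted concentration-response, curve class assigned.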
TDP1 cell noCPT: qHTS for Inhibitors of human tyrosyl-DNA phosphodiesterase 1 (TDP1): qHTS in cells in absence of CPT; DT40 Tdp1-/- hTDP1 cells, no CPT, ATP luminescence, 48 h; Potency, µM (top dose mostly 46.2 µM), inactives show at the highest dose activity change, negative = growth inhibition, hits mostly inhibitors; actives 15% (n = 420,000); AID 686978, 2013; further: potency means the concentration at half of the fitted maximal effect; nearly all actives have a fitted effect of over 55% in size
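Cells were dispensed at 400 per well, compounds added by pin tool, plates incubated ≥48 hr at 37 °C, then CellTiter-Glo added for 30 min at room temperature before luminescence reading. Line: DT40 Tdp1-/- complemented with hTDP1; camptothecin omitted.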
HT1080-NT tox: kills 2HG-producing HT-1080-NT fibrosarcoma cells; HT-1080-NT fibrosarcoma viability, CellTiter-Glo ATP luminescence, 48 h; Potency, µM (doses to about 46.1 µM), for the others: at the top dose activity, negative = less viability, usual class: cytotoxic; actives 1.6% (n = 360,000);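 further: NT is the 2HG producing partner of a matched IDH1 knockdown line; potency means the concentration at half of the fitted maximal effect; 0% = DMSO-treated cells and -100% = media-only wells without cells; nearly all actives have a fitted effect of over 55% in size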
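Compounds were tested in concentration-response format on HT-1080-NT cells for 48 hours at 37 degrees C. Cell viability came from CellTiter-Glo luminescence; curves were classified by r2, response magnitude and activity.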
TDP1 cell CPT: growth inhibition of DT40 Tdp1-/-;hTDP1 cells with camptothecin (screen for TDP1 inhibitors) | chicken DT40 Tdp1-/-;hTDP1 cells + 20 nM CPT, ATP luminescence, 48 h | Potency, µM (doses to about 46.2 µM), inactives show at the top dose activity change, negative = growth inhibition, hits mostly inhibitors | actives 12% (n = 420,000); further: potency means the concentration at half of the fitted maximal effect; nearly all actives have a fitted effect of over 55% in size
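Chicken DT40 Tdp1-/- cells complemented with human TDP1, 400 cells/well, exposed to compounds plus 20 nM camptothecin for at least 48 h at 37 C; viability read as ATP content by CellTiter-Glo luminescence.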
IL1B secr inh: blocks inflammasome-driven IL-1 beta release. THP-1 LPS/ATP IL-1B secretion, AlphaLISA, 16 h; hits give low values. activity change, % at 57.5 µM. actives 4.7% (n = 360,000). AID 743279; in the data active means activity change below about -50%; inconclusive means mostly about -30% to -49%
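THP-1 cells pretreated 1 hr with compounds (up to 57.5 uM final), then stimulated with LPS (250 ng/mL final) plus ATP (1.25 mM final); secreted IL-1B measured by AlphaLISA after 16 hr, decreased signal indicating inhibition.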
ALOX12 inh: ALOX12 (human) lipoxygenase inhibition; P18054; Potency, µM (top dose mostly 108 µM), for the others: top-dose activity change, negative = inhibition, most hits filed as inhibitors; actives 1.1% (n = 580,000); purified 12hLO, xylenol orange hydroperoxide absorbance; further: potency means the concentration at half of the fitted maximal effect
Target sequence (P18054 whole entry, looked up): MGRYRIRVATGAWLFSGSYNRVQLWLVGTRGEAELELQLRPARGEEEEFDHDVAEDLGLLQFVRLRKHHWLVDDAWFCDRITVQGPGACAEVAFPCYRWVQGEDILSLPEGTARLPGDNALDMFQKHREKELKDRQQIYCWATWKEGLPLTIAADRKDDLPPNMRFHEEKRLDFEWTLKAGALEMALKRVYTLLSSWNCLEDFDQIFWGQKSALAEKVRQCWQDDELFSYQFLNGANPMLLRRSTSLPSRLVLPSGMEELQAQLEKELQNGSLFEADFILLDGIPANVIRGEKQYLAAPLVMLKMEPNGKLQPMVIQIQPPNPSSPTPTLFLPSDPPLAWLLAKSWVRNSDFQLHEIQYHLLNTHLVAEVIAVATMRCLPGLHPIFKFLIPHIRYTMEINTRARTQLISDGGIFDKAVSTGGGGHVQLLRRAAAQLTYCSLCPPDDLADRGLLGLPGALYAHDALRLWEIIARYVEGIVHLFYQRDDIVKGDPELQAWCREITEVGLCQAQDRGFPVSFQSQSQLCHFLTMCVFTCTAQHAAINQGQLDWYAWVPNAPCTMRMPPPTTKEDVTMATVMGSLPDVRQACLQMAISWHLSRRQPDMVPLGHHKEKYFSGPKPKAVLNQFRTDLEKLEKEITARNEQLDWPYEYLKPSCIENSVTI
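Hydroperoxide product was detected by ferrous iron/xylenol orange as the 573 to 405 nm absorbance ratio. Arachidonic acid at 40 uM (final) was turned over for 30 min at room temperature by 150 nM human 12hLO, pH 7.0 Hepes buffer, after 15 min compound preincubation.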
* = called active by the depositor; ? = inconclusive; / = no result given; [ ] = another dose, or the depositor's remark. Unless noted, the call rests on the fitted dose curve; in most records, active means well fitted curve in the direction sought with a large enough effect; inconclusive means small, poorly fitted or top-dose-only effect, or another doubt; inactive means no such curve, though single readings can be large; an effect the other way counts as inactive or inconclusive. Unless noted, on the % scale 0 is the no-effect control and ±100 the full control effect.

SMILES | HT1080 IDH1KD tx | TDP1 cell noCPT | HT1080-NT tox | TDP1 cell CPT | IL1B secr inh | ALOX12 inh
Cc1ccc(-c2noc(-c3ccccc3C(=O)N3CCCC3)n2)cc1 | -15% | 23µM* | -16% | 16µM* | -6 | 0%
CCOC(=O)[C@]12CCCC=C1N(Cc1ccco1)C(=O)[C@H](CC(=O)NCC13CC4CC(CC(C4)C1)C3)C2 | ? | ? | ? | 26µM* | -55* | ?
COc1cccc(C(=O)NCC(c2cccs2)N2CCc3ccccc32)c1 (stereo not given) | -21% | ? | -3% | 13µM* | ? | ?
CCc1nc(N2CCCCC2C)c2oc3ccccc3c2n1 (stereo not given) | ? | 26µM* | ? | 29µM* | 26 | ?
O=[N+]([O-])c1ccc2nc(N3CCCC3)sc2c1 | 2% | 18µM* | 13% | ? | -6 | ?
CCOC(=O)c1cc(=O)n2nc(-c3ccccc3F)nc2s1 | 1% | 23µM* | 18% | ? | -24 | -5%
Cc1c(C(=O)NCCCN2CCCC2=O)oc2ccc(S(=O)(=O)N3CCOCC3)cc12 | 18% | -17% | 9% | -13% | -5 | -12%
Cc1cccc(-n2c3nc(=O)n(C)c(=O)c-3cc3ccc(Cl)cc32)c1C | / | ? | / | -4% | / | -14%
CCCCCc1ccc(S(=O)(=O)NCCc2ccncc2)cc1 | ? | 16µM* | -15% | 21µM* | ? | 10%
COc1ccc(-c2ccnc(N[C@H]3CO[C@H]4[C@@H]3OC[C@@H]4NC(=O)c3ccc(C)cc3)n2)cc1 | / | / | / | / | / | 4%
O=C1c2[nH]nc(-c3ccccc3O)c2C(c2ccc(F)cc2)N1Cc1ccco1 (stereo not given) | ? | 16µM* | ? | 18µM* | -20 | -26%
O=C(c1ccc2c(c1)OCO2)c1cn(Cc2ccc(Cl)cc2)c2ccc(F)cc2c1=O | / | 21µM* | / | ? | / | -63%
Cc1ccc(Cc2c(-c3ccc(F)cc3)nc3c(C)cc(Br)cn23)cc1 | ? | 16µM* | ? | 21µM* | 55 | /
Nc1nccnc1C(=O)NCc1ccnc(OCc2ccccc2)c1 | / | / | / | / | / | 33%
COc1ccc(CN[C@H]2[C@H](O)[C@H](O)C[C@@H]2c2ccc(C(F)(F)F)cc2)cc1 | / | / | / | / | / | 47%[176 µM]
CC(C)c1ccc(OCC(=O)Nc2ccc(N3CCN(C(=O)c4cccs4)CC3)cc2)cc1 | / | / | / | / | / | 11%
Clc1ccc(N2CCN(Cc3nnc(-c4ccc5c(c4)OCO5)o3)CC2)cc1 | / | 18µM* | / | ? | / | -29%
O=C(NCCNC(=O)c1cc2ccccc2[nH]1)C(=O)N1CCCC1 | / | / | / | / | / | -14%
CCCCn1c(SCC(=O)N2c3ccccc3Sc3ccccc32)nc2c1c(=O)n(C)c(=O)n2C | ? | 26µM* | -29% | ? | ? | -4%
CCOC(=O)N1CCC(Nc2c(Nc3cccc(CC)c3)c(=O)c2=O)CC1 | ? | 18µM* | -2%[9.24 µM] | ? | 36 | 5%
O=C(Nc1ccc(N2CCN(C(=O)c3ccco3)CC2)c(Cl)c1)c1cc2ccccc2o1 | 15µM* | 8.2µM* | ? | 4.1µM* | -105* | 4%
O=S(Cc1ccc(Br)cc1)Cc1nnc(SCc2c(F)cccc2Cl)n1-c1ccccc1 (stereo not given) | -24% | 9.2µM* | -5% | 15µM* | -62* | ?
Cc1oc(-c2cccs2)nc1CC(=O)N(Cc1ccc(C(F)(F)F)cc1)C1CC1 | / | / | / | / | / | -8%
COc1ccc2[nH]c3c(=O)n(/N=C/[C@H]4C(C)C=C(C)CC4C)c(=O)[nH]c3c2c1 (stereo not given in full) | ? | 16µM* | ? | 18µM* | -58* | ?
Cc1cc(C)cc(NC(=O)c2nnn(Cc3cc(C)ccc3C)c2N)c1 | ? | ? | -24% | 21µM* | 0 | /
SMILES | HT1080 IDH1KD tx | TDP1 cell noCPT | HT1080-NT tox | TDP1 cell CPT | IL1B secr inh | ALOX12 inh
COc1ccc(NC(=O)CSc2nc3ccncc3[nH]2)c(OC)c1 | 4% | 9.2µM* | -7% | 23µM* | 19 | -3%
CCOc1cc(C(=O)N(c2cc(C)cc(C)c2)C2C=CS(=O)(=O)C2)cc(OCC)c1OCC (stereo not given) | / | / | / | / | / | 3%
CCOC(=O)c1c(C)[nH]c(C)c1S(=O)(=O)N1CCC(C(=O)NCc2cccc(C)c2)CC1 | / | -9% | / | -2% | / | -6%
CC(C)Cc1noc(CN(C)C(=O)c2cc(C(C)C)n3ncnc3n2)n1 | / | / | / | / | / | 43%
Cc1cc(CNC(=O)c2cccc3c2C(=O)c2ccc(-c4ccc(F)cc4OCc4ccccc4)cc2S3(=O)=O)c(C(F)(F)F)o1 | -14% | 12µM* | -10% | ? | 17 | 45µM*
COc1ccc(C(=O)c2c(C)oc3cc(C#N)c(C#N)cc23)cc1 | / | / | / | / | / | -22%
CCNC(=O)N1CCN(CCCC(c2ccc(F)cc2)c2ccc(F)cc2)CC1 | ? | 18µM* | 16µM* | 21µM* | -12 | 35µM*
Cn1c(=O)[nH]c(=O)c2c1nc(SCC(=O)Nc1ccccc1)n2Cc1ccccc1Cl | / | / | / | / | / | -26%
COc1ccc(OCC(O)CN2CCN(c3ccccc3)CC2)cc1 (stereo not given) | 10% | -1% | 17% | -17% | 19 | -16%
O=c1c([N+](=O)[O-])c(NC2CCCCC2)c2ccccc2n1-c1ccccc1 | 0% | ? | -2% | 16µM* | -1 | -1%
CCSc1ccccc1C(=O)Nc1ccc(CC)cc1 | / | / | / | / | / | -54%
Cc1cccc(OCCOC(=O)c2cc(C)nc3ccccc23)c1 | / | / | / | / | / | -18%
O=c1c(-c2cc(-c3ccc(Cl)cc3)nc3c2COc2ccccc2-3)coc2ccccc12 | / | -6% | / | -24% | / | -25%
CCOC(=O)CN1C(c2ccc(O)cc2)Nc2ccc(Br)cc2C1c1ccccc1 (stereo not given) | ? | ? | 16µM* | 15µM* | -102* | -13%

High-throughput results from PubChem.
